Assay results as given in PubChem BioAssay (EPA / NIEHS).
Results filed as inconclusive are left out. Activity calls are given as the source filed them. The calls were made as follows, unless noted: active = hit-call score of the fitted dose curve at least 0.9, where 1 is the maximum; inactive = score below 0.9.

Columns and labels:
[1] = BSK_4H_Eotaxin3: BioMAP Diversity Plus: 4H Assay for Eotaxin 3 Biomarker Activity (AID 2283000); conditions: primary human endothelial cells (HUVEC); actives raise or lower the signal;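 also: CCL26 protein level quantified by ELISA in parallel with SRB cytotoxicity check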
In short: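 Endothelial primary cells (human umbilical vein) exposed to compound for 24 h. ELISA detection of Eotaxin-3.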

[2] = target: human Peroxisome Proliferator-activated Receptor alpha (PPARa), PPARA (gene 5465) (UniProt Q07869); experiment: ATG_PPARa_TRANS: Attagene TRANS-FACTORIAL HepG2 Assay for human Peroxisome Proliferator-activated Receptor alpha (PPARa) (AID 2283001; active = hit-call score of the fitted dose curve at least 0.9, where 1 is the maximum)
In short: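 Measures transcriptional activity of an exogenous chimeric PPARa-Gal4 protein in transiently transfected HepG2 cells after 24 h dosing. Reporter mRNA quantified via RT-PCR and capillary electrophoresis; DMSO served as negative control.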

[3] = read-out: Intercellular Adhesion Molecule 1 (ICAM1), ICAM1 (gene 3383); experiment: BSK_3C_ICAM1: BioMAP Diversity Plus: 3C Assay for Intercellular Adhesion Molecule 1 (ICAM1) Biomarker Activity (AID 2283003); conditions: primary human endothelial cells (HUVEC); actives raise or lower the signal
In short: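 Human vascular endothelial primary cells, 3C conditions, 24 h treatment. ICAM-1 by ELISA.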

[4] = target: human Retinoic Acid Receptor beta (RARb), RARB (gene 5915) (UniProt P10826); experiment: ATG_RARb_TRANS: Attagene TRANS-FACTORIAL HepG2 Assay for human Retinoic Acid Receptor beta (AID 2283004; active = hit-call score of the fitted dose curve at least 0.9, where 1 is the maximum)
In short: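 HepG2, transient MRTU transfection, NR–Gal4 chimera, 24 h treatment; RT-PCR plus CE fluorescence detection of reporter mRNA; gain of signal vs DMSO.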

[5] = BSK_3C_Proliferation: Cell Proliferation Assessment in the BioMAP Diversity Plus: 3C Assay (AID 2283006); conditions: primary human endothelial cells (HUVEC);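 as to AC50: potency may reflect either rise or fall in cell number versus DMSO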
In short: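 Proliferation of human vascular endothelial primary cells after 48 h dosing, quantified as SRB-stained protein at 560 nm relative to DMSO.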

[6] = target: human RAR-related Orphan Receptor gamma (RORg), RORC (gene 6097) (UniProt P51449); experiment: ATG_RORg_TRANS: Attagene TRANS-FACTORIAL HepG2 Assay for human RAR-related Orphan Receptor gamma (RORg) (AID 2283011; active = hit-call score of the fitted dose curve at least 0.9, where 1 is the maximum)
In short: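 Activity is scored as increase in GAL4-UAS reporter mRNA over DMSO, detected by fluorescent RT-PCR and capillary electrophoresis in HepG2 cells transiently expressing a RORg-Gal4 chimera, 24 h after dosing.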

[7] = target: human Retinoid X Receptor beta (RXRb), RXRB (gene 6257) (UniProt P28702); experiment: ATG_RXRb_TRANS: Attagene TRANS-FACTORIAL HepG2 Assay for human Retinoid X Receptor beta (RXRb) (AID 2283013; active = hit-call score of the fitted dose curve at least 0.9, where 1 is the maximum)
In short: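 Multiplexed TRANS reporter assay in HepG2; 24 h dosing; reporter mRNA by RT-PCR/CE fluorescence; gain-of-signal relative to DMSO.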

[8] = read-out: E-selectin (Homo sapiens) (UniProt P16581); experiment: BSK_3C_Eselectin: BioMAP Diversity Plus: 3C Assay for Eselectin Biomarker Activity (AID 2283015); conditions: primary human endothelial cells (HUVEC); actives raise or lower the signal;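 also: cell surface E-selectin protein quantified by ELISA 24 h after dosing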
In short: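 Human vascular endothelium from umbilical vein is exposed to test chemicals for 24 h. E-selectin levels are read by ELISA and compared with DMSO controls.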

[9] = read-out: Interleukin-1 alpha (IL1a), IL1A (gene 3552); experiment: BSK_BE3C_IL1a: BioMAP Diversity Plus: BE3C Assay for Interleukin-1 alpha (IL1a) Biomarker Activity (AID 2283016); conditions: primary human bronchial epithelial cells; actives raise or lower the signal
In short: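 Cultures of primary human bronchial epithelial cells receive test chemical. After 24 h, IL-1a is quantified by ELISA, while parallel wells are fixed in TCA and SRB-stained for total protein. Changes in either direction are fitted relative to DMSO.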

[10] = read-out: Monocyte Chemoattractant Protein-1 (MCP1), CCL2 (gene 6347); experiment: BSK_3C_MCP1: BioMAP Diversity Plus: 3C Assay for Monocyte Chemoattractant Protein-1 (MCP1) Biomarker Activity (AID 2283017); conditions: primary human endothelial cells (HUVEC); actives raise or lower the signal
In short: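 Endothelial cells from human umbilical vein are dosed with chemical, cultured 24 h, then assayed for MCP-1 by ELISA; both increases and decreases are modelled against DMSO controls.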

[11] = read-out: Monocyte Chemoattractant Protein-1 (MCP1), CCL2 (gene 6347); experiment: BSK_4H_MCP1: BioMAP Diversity Plus: 4H Assay for Monocyte Chemoattractant Protein-1 (MCP1) Biomarker Activity (AID 2283018); conditions: primary human endothelial cells (HUVEC); actives raise or lower the signal
In short: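 Readout: MCP-1 ELISA on compound-treated HUVEC, sampled 24 h post-dosing. Baseline and negative control DMSO; bidirectional fit. Overt toxicity checked alongside by sulforhodamine B protein staining at time of biomarker measurement.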

[12] = read-out: Human Leukocyte Antigen - DR isotype (HLADR), HLA-DRA (gene 3122); experiment: BSK_3C_HLADR: BioMAP Diversity Plus: 3C Assay for Human Leukocyte Antigen - DR isotype (HLADR) Biomarker Activity (AID 2283019); conditions: primary human endothelial cells (HUVEC); actives raise or lower the signal;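 also: ELISA of cell-surface HLA-DR on HUVEC 24 h after dosing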
In short: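 Endothelial cells from human umbilical vein are treated with test chemical; after 24 h, HLA-DR levels are measured by ELISA. Data are fitted in both directions using DMSO as the baseline.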

[13] = target: human Peroxisome Proliferator-activated Receptor delta (PPARd), PPARD (gene 5467) (UniProt Q03181); experiment: ATG_PPARd_TRANS: Attagene TRANS-FACTORIAL HepG2 Assay for human Peroxisome Proliferator-activated Receptor delta (PPARd) (AID 2283002; active = hit-call score of the fitted dose curve at least 0.9, where 1 is the maximum)
In short: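 Read-out: reporter mRNA induction, quantified by fluorescent RT-PCR products resolved by capillary electrophoresis. Human HepG2 liver cells carried transiently transfected Gal4-UAS reporter constructs with chimeric NR-Gal4 fusions. Cells were dosed for 24 h; DMSO served as baseline.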

[14] = target: Retinoic acid receptor alpha (Homo sapiens) (UniProt P10276); experiment: ATG_RARa_TRANS: Attagene TRANS-FACTORIAL HepG2 Assay for human Retinoic Acid Receptor alpha (RARa) (AID 2283005; active = hit-call score of the fitted dose curve at least 0.9, where 1 is the maximum)
In short: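 HepG2 transiently transfected with multiplex GAL4-UAS reporter units including a human RARa–GAL4 chimera; 24 h compound exposure. Reporter mRNA quantified by RT-PCR, 6-FAM labeling and capillary electrophoresis; gain of signal versus DMSO.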

[15] = target: Nuclear receptor subfamily 1 group I member 2 (Homo sapiens) (UniProt O75469); experiment: ATG_PXR_TRANS: Attagene TRANS-FACTORIAL HepG2 Assay for human Pregnane X Receptor (PXR) (AID 2283008; active = hit-call score of the fitted dose curve at least 0.9, where 1 is the maximum)
In short: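 Fluorescence intensity of FAM-labelled, HpaI-digested reporter amplicons, separated by capillary electrophoresis, quantifies induction. HepG2 cells with PXR-Gal4 trans-reporter system were exposed 24 h; DMSO defines baseline.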

[16] = target: human RAR-related Orphan Receptor beta (RORb), RORB (gene 6096) (UniProt Q92753); experiment: ATG_RORb_TRANS: Attagene TRANS-FACTORIAL HepG2 Assay for human RAR-related Orphan Receptor beta (RORb) (AID 2283010; active = hit-call score of the fitted dose curve at least 0.9, where 1 is the maximum)
In short: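 In this TRANS-format test, human HepG2 cells express chimeric NR-Gal4 fusion proteins driving GAL4-UAS reporters. After 24 h dosing, reporter transcripts are measured by fluorescent RT-PCR/capillary electrophoresis, with DMSO as negative control.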

[17] = target: Retinoic acid receptor RXR-alpha (Homo sapiens) (UniProt P19793); experiment: ATG_RXRa_TRANS: Attagene TRANS-FACTORIAL HepG2 Assay for human Retinoid X Receptor alpha (RXRa) (AID 2283012; active = hit-call score of the fitted dose curve at least 0.9, where 1 is the maximum)
In short: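 Cells (HepG2) carried transiently transfected GAL4-responsive reporter units. Following a 24 h chemical incubation, reporter mRNA induction was read via RT-PCR fragment analysis; DMSO served as negative control and baseline.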

[18] = target: human Thyroid Receptor alpha (THRa1), THRA (gene 7067) (UniProt P10827); experiment: ATG_THRa1_TRANS: Attagene TRANS-FACTORIAL HepG2 Assay for human Thyroid Receptor alpha (THRa1) (AID 2283014; active = hit-call score of the fitted dose curve at least 0.9, where 1 is the maximum)
In short: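 First, HepG2 cells receive multiple GAL4-UAS reporter units and the chimeric receptor. They are then dosed for 24 h, after which RNA is reverse-transcribed, amplified, labelled, HpaI-cut and sized by capillary electrophoresis; gain relative to DMSO is scored.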

[19] = target: human Retinoic Acid Receptor gamma (RARg), RARG (gene 5916) (UniProt P13631); experiment: ATG_RARg_TRANS: Attagene TRANS-FACTORIAL HepG2 Assay for human Retinoic Acid Receptor gamma (RARg) (AID 2283009; active = hit-call score of the fitted dose curve at least 0.9, where 1 is the maximum)
In short: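 HepG2, RARg-GAL4 TRANS system, 24 h exposure; reporter mRNA by RT-PCR + CE fluorescence; increase over DMSO.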

Measured: AC50

Retinoic acid receptor alpha (Homo sapiens), sequence (P10276 whole entry, looked up, the tested form may be a part): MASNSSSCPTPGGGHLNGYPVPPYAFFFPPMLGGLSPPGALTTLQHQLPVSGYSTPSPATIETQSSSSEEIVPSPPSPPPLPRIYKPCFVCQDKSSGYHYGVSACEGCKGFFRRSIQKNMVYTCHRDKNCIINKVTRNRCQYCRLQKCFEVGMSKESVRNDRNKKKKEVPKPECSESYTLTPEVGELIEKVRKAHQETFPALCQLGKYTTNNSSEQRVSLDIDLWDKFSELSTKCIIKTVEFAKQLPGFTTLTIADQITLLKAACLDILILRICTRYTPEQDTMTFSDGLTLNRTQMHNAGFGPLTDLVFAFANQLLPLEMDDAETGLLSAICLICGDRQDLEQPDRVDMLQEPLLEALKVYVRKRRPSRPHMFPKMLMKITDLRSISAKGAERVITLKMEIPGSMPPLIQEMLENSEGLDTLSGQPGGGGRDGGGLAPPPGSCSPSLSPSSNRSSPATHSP
human Peroxisome Proliferator-activated Receptor alpha (PPARa), PPARA (gene 5465), sequence (Q07869 whole entry, looked up, the tested form may be a part): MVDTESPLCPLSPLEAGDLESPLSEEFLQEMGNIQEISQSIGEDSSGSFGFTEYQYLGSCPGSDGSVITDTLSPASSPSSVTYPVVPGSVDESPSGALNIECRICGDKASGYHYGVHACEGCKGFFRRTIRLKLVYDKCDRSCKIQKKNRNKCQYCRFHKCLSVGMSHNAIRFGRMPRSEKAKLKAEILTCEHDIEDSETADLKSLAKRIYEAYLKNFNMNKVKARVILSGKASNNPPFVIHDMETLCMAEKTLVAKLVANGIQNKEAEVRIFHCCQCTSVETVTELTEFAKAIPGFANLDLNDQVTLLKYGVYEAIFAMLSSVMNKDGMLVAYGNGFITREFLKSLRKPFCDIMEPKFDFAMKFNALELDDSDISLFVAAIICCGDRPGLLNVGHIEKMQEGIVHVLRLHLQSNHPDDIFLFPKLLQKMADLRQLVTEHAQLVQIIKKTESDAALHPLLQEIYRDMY
human Thyroid Receptor alpha (THRa1), THRA (gene 7067), sequence (P10827 whole entry, looked up, the tested form may be a part): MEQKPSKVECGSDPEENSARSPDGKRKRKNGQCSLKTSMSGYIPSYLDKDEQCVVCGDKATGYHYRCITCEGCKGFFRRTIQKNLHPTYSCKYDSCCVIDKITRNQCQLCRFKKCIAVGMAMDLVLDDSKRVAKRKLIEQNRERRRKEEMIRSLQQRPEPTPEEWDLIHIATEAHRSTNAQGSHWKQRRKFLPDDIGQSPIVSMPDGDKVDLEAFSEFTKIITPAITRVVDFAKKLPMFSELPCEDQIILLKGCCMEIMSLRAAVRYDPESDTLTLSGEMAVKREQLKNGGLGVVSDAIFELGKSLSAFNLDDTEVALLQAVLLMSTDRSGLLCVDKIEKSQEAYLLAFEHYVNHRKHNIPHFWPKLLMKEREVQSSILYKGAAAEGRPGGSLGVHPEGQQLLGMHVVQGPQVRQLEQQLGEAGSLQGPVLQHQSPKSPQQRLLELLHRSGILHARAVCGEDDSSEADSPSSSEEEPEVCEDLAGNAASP
human RAR-related Orphan Receptor gamma (RORg), RORC (gene 6097), sequence (P51449 whole entry, looked up, the tested form may be a part): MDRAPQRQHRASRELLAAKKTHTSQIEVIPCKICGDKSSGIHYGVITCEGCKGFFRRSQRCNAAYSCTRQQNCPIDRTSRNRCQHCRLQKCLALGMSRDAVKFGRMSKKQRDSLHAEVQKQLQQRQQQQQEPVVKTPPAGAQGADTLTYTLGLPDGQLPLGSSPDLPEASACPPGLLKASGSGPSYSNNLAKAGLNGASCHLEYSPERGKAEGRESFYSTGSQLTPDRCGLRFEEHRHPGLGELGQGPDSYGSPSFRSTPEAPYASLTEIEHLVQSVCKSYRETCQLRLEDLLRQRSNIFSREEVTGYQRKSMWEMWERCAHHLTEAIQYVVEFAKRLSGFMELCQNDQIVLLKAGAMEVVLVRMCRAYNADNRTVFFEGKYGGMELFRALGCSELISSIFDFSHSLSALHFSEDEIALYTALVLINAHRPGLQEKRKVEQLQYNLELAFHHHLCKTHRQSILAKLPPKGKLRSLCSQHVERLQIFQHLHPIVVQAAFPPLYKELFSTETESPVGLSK
Nuclear receptor subfamily 1 group I member 2 (Homo sapiens), sequence (O75469 whole entry, looked up, the tested form may be a part): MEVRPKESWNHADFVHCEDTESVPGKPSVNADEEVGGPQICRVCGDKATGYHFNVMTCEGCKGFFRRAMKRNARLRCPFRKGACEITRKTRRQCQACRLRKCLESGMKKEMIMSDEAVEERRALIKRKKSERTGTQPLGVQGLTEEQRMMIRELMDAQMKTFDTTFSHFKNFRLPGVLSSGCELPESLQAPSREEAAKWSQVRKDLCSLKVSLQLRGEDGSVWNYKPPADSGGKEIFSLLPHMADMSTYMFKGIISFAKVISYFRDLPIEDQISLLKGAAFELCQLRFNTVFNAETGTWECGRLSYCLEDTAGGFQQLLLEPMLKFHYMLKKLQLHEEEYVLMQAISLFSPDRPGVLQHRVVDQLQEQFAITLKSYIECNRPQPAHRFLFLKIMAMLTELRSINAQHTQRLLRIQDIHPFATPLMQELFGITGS
human RAR-related Orphan Receptor beta (RORb), RORB (gene 6096), sequence (Q92753 whole entry, looked up, the tested form may be a part): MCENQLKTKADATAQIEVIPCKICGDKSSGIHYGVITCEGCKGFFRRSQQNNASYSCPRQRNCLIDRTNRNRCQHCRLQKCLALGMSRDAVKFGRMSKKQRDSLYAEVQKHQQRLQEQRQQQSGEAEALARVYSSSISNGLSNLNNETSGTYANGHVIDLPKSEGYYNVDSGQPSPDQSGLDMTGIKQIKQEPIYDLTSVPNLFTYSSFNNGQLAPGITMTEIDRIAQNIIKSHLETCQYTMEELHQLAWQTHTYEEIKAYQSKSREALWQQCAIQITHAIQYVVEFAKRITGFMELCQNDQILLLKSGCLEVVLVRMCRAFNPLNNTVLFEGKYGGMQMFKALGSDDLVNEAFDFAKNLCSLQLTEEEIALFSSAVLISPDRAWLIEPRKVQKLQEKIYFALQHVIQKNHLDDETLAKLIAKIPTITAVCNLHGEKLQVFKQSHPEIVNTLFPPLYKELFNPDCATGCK
human Retinoid X Receptor beta (RXRb), RXRB (gene 6257), sequence (P28702 whole entry, looked up): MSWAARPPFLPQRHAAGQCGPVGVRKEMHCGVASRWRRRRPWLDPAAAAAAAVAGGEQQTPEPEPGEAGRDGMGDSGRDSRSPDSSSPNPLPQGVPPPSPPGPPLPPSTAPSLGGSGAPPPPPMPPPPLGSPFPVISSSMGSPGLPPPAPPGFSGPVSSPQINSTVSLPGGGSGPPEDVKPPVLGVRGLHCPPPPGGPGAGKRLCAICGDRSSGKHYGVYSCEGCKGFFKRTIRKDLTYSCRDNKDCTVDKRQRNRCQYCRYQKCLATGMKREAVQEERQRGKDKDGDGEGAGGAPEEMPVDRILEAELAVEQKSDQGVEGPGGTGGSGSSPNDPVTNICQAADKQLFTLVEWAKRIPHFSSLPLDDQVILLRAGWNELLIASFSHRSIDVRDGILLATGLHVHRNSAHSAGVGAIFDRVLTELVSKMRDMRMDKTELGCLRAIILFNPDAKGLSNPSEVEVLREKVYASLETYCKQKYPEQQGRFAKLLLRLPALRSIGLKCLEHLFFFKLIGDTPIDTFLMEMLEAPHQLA
human Retinoic Acid Receptor gamma (RARg), RARG (gene 5916), sequence (P13631 whole entry, looked up, the tested form may be a part): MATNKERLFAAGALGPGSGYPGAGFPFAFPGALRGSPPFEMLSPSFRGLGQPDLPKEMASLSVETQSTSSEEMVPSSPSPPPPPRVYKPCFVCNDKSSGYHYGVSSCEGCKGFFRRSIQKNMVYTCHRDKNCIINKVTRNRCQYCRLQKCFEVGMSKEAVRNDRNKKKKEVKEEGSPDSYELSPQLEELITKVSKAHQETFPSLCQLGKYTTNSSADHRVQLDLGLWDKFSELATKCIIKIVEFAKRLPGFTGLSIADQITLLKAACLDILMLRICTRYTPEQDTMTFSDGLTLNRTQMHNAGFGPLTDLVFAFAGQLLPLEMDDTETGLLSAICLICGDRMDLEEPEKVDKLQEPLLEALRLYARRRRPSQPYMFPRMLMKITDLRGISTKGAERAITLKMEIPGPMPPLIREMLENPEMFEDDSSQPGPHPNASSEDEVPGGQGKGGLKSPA
Retinoic acid receptor RXR-alpha (Homo sapiens), sequence (P19793 whole entry, looked up, the tested form may be a part): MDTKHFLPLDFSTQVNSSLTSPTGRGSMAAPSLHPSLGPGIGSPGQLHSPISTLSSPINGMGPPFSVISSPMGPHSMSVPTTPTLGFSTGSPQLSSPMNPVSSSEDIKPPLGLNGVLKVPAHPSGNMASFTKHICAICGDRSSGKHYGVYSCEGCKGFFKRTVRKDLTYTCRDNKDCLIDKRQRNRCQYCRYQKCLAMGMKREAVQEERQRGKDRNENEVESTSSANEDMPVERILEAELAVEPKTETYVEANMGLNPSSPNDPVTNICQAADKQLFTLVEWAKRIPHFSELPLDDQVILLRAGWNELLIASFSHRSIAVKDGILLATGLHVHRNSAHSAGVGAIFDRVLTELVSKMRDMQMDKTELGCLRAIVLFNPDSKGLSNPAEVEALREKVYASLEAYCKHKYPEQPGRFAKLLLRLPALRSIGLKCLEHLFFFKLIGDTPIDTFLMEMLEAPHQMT
E-selectin (Homo sapiens), sequence (P16581 whole entry, looked up): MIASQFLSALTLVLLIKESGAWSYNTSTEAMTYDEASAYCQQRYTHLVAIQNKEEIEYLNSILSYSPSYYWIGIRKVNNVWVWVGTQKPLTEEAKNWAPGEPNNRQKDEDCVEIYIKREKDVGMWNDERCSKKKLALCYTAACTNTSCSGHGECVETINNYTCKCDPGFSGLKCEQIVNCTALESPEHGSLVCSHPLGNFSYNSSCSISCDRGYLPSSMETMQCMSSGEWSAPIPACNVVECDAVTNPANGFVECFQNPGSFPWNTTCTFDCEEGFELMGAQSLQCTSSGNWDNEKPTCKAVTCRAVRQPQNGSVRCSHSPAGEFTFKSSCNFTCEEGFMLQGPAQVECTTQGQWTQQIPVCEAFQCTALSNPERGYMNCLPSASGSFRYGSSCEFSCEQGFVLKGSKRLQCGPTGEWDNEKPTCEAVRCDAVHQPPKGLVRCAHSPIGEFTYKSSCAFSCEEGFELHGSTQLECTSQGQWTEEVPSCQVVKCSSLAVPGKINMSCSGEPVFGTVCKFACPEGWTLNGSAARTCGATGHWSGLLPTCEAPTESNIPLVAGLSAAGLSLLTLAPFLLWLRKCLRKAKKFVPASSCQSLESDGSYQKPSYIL

Cc1ccc2ncccc2c1
inactive: [1] | [2] | [3] | [4] | [5] | [6] | [7] | [8] | [9] | [10] | [11] | [12]

CC1(C)NC(=O)NC1=O
inactive: [1] | [13] | [3] | [14] | [5] | [15] | [16] | [17] | [7] | [18] | [8] | [9] | [10] | [11] | [12]

CC(C)c1ccc(C(=O)N=C(N)N)cc1S(C)(=O)=O
inactive: [1] | [13] | [3] | [4] | [5] | [15] | [6] | [18] | [8] | [9] | [10] | [11] | [12]

O=C(O)Cc1ccccc1Nc1c(Cl)cccc1Cl
inactive: [1] | [2] | [3] | [5] | [16] | [8] | [9] | [10] | [11] | [12]
active: [15] 4.47 µM

Cc1cccc(C)c1O
inactive: [1] | [2] | [3] | [5] | [15] | [19] | [6] | [17] | [7] | [18] | [8] | [9] | [10] | [11] | [12]

Nc1nc(N)c2nc(CNc3ccc(C(=O)N[C@@H](CCC(=O)O)C(=O)O)cc3)cnc2n1
inactive: [1] | [13] | [3] | [4] | [14] | [5] | [19] | [16] | [6] | [17] | [7] | [18] | [8] | [9] | [10] | [11] | [12]

C[C@]12C=CC(=O)C=C1CC[C@@H]1[C@@H]2C(=O)C[C@@]2(C)[C@H]1CC[C@]2(O)C(=O)CO
inactive: [1] | [2] | [3] | [5] | [15] | [6] | [18] | [8] | [9] | [10] | [11] | [12]

CCCCCCCCCCCCCCCCCC(=O)O
active: [5] 3.97 µM
inactive: [1] | [2] | [3] | [19] | [6] | [8] | [9] | [10] | [11] | [12]

CCCCCCC(=O)OCC
inactive: [1] | [13] | [3] | [4] | [14] | [5] | [19] | [16] | [17] | [18] | [8] | [9] | [10] | [11] | [12]
active: [15] 57.3 µM | [7] 32.5 µM
